Compounds with a hit are over-represented: about 6.8% of the library has one in this group of screens.
T cruzi growth: T. cruzi proliferation inhibition; T. cruzi beta-gal in NIH3T3, GalScreen luminescence, 90 h; AID 624255; inhibition, % at 8.34 µM; hit rate 5.9% among 77,000;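 active means mean inhibition above about 93%, with at least 55% of replicates each passing it, limit read from the data, passing the limit was not always enough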
Pf Dd2 inh: P. falciparum Dd2 growth inhibition; SYBR Green, 72 h; stronger effect = lower value; activity change, % at 10 µM; hit rate 2.3% among 94,000; in the data active means activity change below about -80%
C diff HTS: blocks growth of Clostridium difficile. Clostridium difficile clinical isolate growth, OD600, 24 h; stronger effect = lower value. growth activity, negative = inhibition, % at 16 µg/mL (by protocol). hit rate 0.25% among 86,000. AID 1259249;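 active means mean growth activity at or below -80% and every replicate also at or below -80%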;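 further: 0% = DMSO wells and -100% = levofloxacin 16 µg/mL wells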
An asterisk follows results filed as active.

Results for O=C(NCCc1ccccc1)[C@H]1N[C@H]2c3ccc(-c4ccc(F)cc4)c(=O)n3C[C@H]2[C@@H]1CO ?
T cruzi growth: -23.8; Pf Dd2 inh: 0.3; C diff HTS: 3.7

What do the screens show for `O=C(C[C@H]1CC[C@H]2[C@@H](COC[C@@H](O)CN2Cc2ccc3c(c2)OCO3)O1)Nc1ccccc1`?
T cruzi growth: 71.3; Pf Dd2 inh: -9.2

Results for COc1ccc(C#Cc2ccc3c(c2)O[C@H](CN(C)C(=O)Nc2cccc(OC)c2)[C@@H](C)CN([C@H](C)CO)S3(=O)=O)cc1 ?
T cruzi growth: 67.9; Pf Dd2 inh: -80.7*

Results for C[C@@H]1CCCCO[C@H](CN(C)Cc2ccc(Cl)c(Cl)c2)[C@@H](C)CN([C@H](C)CO)C(=O)c2cc(NC(=O)Nc3ccccc3)ccc2O1 ?
T cruzi growth: 90.1; Pf Dd2 inh: 1.9; C diff HTS: 9.0

What do the screens show for `C[C@@H]1CCCCO[C@@H](CN(C)C(=O)Nc2cccc3ccccc23)[C@@H](C)CN([C@H](C)CO)C(=O)c2cc(NC(=O)Nc3ccc4c(c3)OCO4)ccc2O1`?
T cruzi growth: -11.8; Pf Dd2 inh: -87.4*; C diff HTS: -0.6

What do the screens show for `COc1ccccc1C#Cc1ccc([C@H]2[C@@H](C#N)N(C(=O)C3CC3)[C@H]2CO)cc1`?
T cruzi growth: 91.4; Pf Dd2 inh: -85.2*; C diff HTS: 4.7

How did CC(C)C#Cc1ccc2c(c1)O[C@@H](CN(C)C(=O)C1CCC1)[C@H](C)CN([C@@H](C)CO)S2(=O)=O do in these assays?
T cruzi growth: 79.9; Pf Dd2 inh: -36.3

Results for CNC[C@H]1OCCCC[C@H](C)Oc2ccc(NS(=O)(=O)c3cccs3)cc2C(=O)N([C@@H](C)CO)C[C@@H]1C ?
T cruzi growth: -5.5; Pf Dd2 inh: 46.7; C diff HTS: 5.4

How did C[C@H](CO)N1C[C@H](C)[C@@H](CN(C)C(=O)Nc2ccc(C(F)(F)F)cc2)OCCCC[C@H](C)Oc2ccc(NC(=O)Nc3ccc4c(c3)OCO4)cc2C1=O do in these assays?
T cruzi growth: 118.6*; Pf Dd2 inh: -37.6; C diff HTS: 3.6

Results for C[C@@H]1CCCCO[C@H](CN(C)C(=O)Nc2cccc3ccccc23)[C@H](C)CN([C@H](C)CO)C(=O)c2cc(NS(=O)(=O)c3ccccc3)ccc2O1 ?
Pf Dd2 inh: -79.0

What do the screens show for `Cc1noc(C)c1NC(=O)Nc1ccc2c(c1)C(=O)N([C@H](C)CO)C[C@@H](C)[C@H](CN(C)S(C)(=O)=O)OCCCC[C@@H](C)O2`?
T cruzi growth: 3.1; Pf Dd2 inh: 17.4; C diff HTS: -1.9

What do the screens show for `COc1ccc(S(=O)(=O)N(C)C[C@@H]2OCCCC[C@H](C)Oc3ccc(NC(=O)Nc4ccc(C(F)(F)F)cc4)cc3C(=O)N([C@H](C)CO)C[C@H]2C)cc1`?
T cruzi growth: 79.3; Pf Dd2 inh: -82.9*; C diff HTS: -0.1

What do the screens show for `CC(C)CC#Cc1ccc([C@H]2[C@H](CO)N3CCCCN(C(=O)Nc4ccccc4)C[C@@H]23)cc1`?
T cruzi growth: 77.8; Pf Dd2 inh: -47.0; C diff HTS: -97.7*

Results for CCC(=O)NC[C@@H]1[C@@H](c2ccc(C3=CCCCC3)cc2)[C@@H](CO)N1CC1CC1 ?
Pf Dd2 inh: -65.1; C diff HTS: 12.2

What do the screens show for `COCC#Cc1ccc(CC[C@H]2O[C@H]3CC[C@H](CO)O[C@H]3C[C@@H]2n2cc(C3CC3)nn2)cc1`?
Pf Dd2 inh: -86.9*; C diff HTS: 0.8

What do the screens show for `O=C(C[C@H]1C=C[C@H](NS(=O)(=O)c2ccc(F)cc2)[C@@H](CO)O1)N1CCC(Cc2ccccc2)CC1`?
T cruzi growth: 69.7; Pf Dd2 inh: -16.6; C diff HTS: -0.1

What do the screens show for `O=C(C[C@@H]1C[C@H]2c3cc(NC(=O)Nc4ccc(C(F)(F)F)cc4)ccc3O[C@H]2[C@H](CO)O1)NCc1cc(F)ccc1F`?
T cruzi growth: 72.9; Pf Dd2 inh: -75.7; C diff HTS: 30.6

How did COc1ccc(S(=O)(=O)N(C)C[C@H]2Oc3ccc(NC(=O)CCCN(C)C)cc3C(=O)N([C@@H](C)CO)C[C@@H]2C)cc1 do in these assays?
Pf Dd2 inh: -20.5; C diff HTS: -1.4

How did Cc1ccc(S(=O)(=O)N(C)C[C@H]2OCCCC[C@@H](C)Oc3ccc(NC(=O)c4ccccc4)cc3C(=O)N([C@H](C)CO)C[C@@H]2C)cc1 do in these assays?
T cruzi growth: 44.1; Pf Dd2 inh: -62.6

How did Cc1noc(C)c1NC(=O)N[C@@H]1CC[C@@H](CCNC(=O)C2CC2)O[C@H]1CO do in these assays?
Pf Dd2 inh: -9.7; C diff HTS: -1.2

How did C[C@@H]1CN([C@@H](C)CO)S(=O)(=O)c2ccc(-c3ccncc3)cc2O[C@@H]1CN(C)C do in these assays?
T cruzi growth: 7.5; Pf Dd2 inh: 0.8; C diff HTS: -4.6

What do the screens show for `COc1cccc(NC(=O)N(C)C[C@@H]2Oc3ncc(C#Cc4cccnc4)cc3C(=O)N([C@@H](C)CO)C[C@H]2C)c1`?
T cruzi growth: 80.7; Pf Dd2 inh: 1.0; C diff HTS: 0.9

Results for Cc1ccccc1S(=O)(=O)N(C)C[C@H]1OCc2ccccc2-c2ccccc2C(=O)N([C@H](C)CO)C[C@H]1C ?
T cruzi growth: 93.1; Pf Dd2 inh: -85.6*; C diff HTS: -2.2

How did COc1ccc(C#Cc2ccc3c(c2)O[C@@H](CN(C)S(=O)(=O)c2ccccc2F)[C@H](C)CN([C@H](C)CO)S3(=O)=O)cc1 do in these assays?
Pf Dd2 inh: -77.9; C diff HTS: 0.7

What do the screens show for `Cc1cccc(-c2ccc([C@@H]3[C@H](CO)N4C(=O)CN(C(=O)c5cccnc5)C[C@@H]34)cc2)c1`?
Pf Dd2 inh: -49.2; C diff HTS: -3.3

Results for Cc1cc(C(=O)Nc2cccc3c2O[C@H](CN(C)C(=O)Nc2cccc4ccccc24)[C@@H](C)CN([C@@H](C)CO)C3=O)n(C)n1 ?
T cruzi growth: 13.9; Pf Dd2 inh: 9.3; C diff HTS: -0.6

Results for COc1ccccc1S(=O)(=O)N1CC[C@@H]2[C@@H](CO)Nc3ccc(-c4cccc(C#N)c4)cc3[C@@H]21 ?
T cruzi growth: 86.6; Pf Dd2 inh: 9.2; C diff HTS: -6.2

Results for O=C(Nc1cccc(F)c1)N[C@H]1CC[C@@H](CCNS(=O)(=O)c2cccc(Cl)c2)O[C@H]1CO ?
T cruzi growth: 70.1; Pf Dd2 inh: -25.6

How did COc1ccc2c3c(n(C)c2c1)[C@H](CO)N(C(=O)Nc1ccc(F)cc1)CC31CN(C(=O)c2ccccc2F)C1 do in these assays?
Pf Dd2 inh: -71.7; C diff HTS: 0.5

Results for CO[C@H]1CN(C)C(=O)c2cc(NC(=O)Cc3ccccc3)ccc2OC[C@H](C)N(C(=O)c2ccccc2F)C[C@H]1C ?
T cruzi growth: 5.1; Pf Dd2 inh: -88.9*

How did COc1ccccc1C#Cc1ccc2c(c1)O[C@@H](CN(C)Cc1cccnc1)[C@@H](C)CN([C@H](C)CO)S2(=O)=O do in these assays?
Pf Dd2 inh: -69.8; C diff HTS: -3.4

How did CN1C(=O)c2cc(NC(=O)c3cccc(F)c3)ccc2OC[C@@H]2O[C@@H](CC(=O)NCc3ccccc3)CC[C@H]21 do in these assays?
T cruzi growth: -7.5; Pf Dd2 inh: -12.3; C diff HTS: -4.4

Results for CCCC(=O)Nc1ccc2c(c1)OC[C@@H](C)N(Cc1ccc(F)cc1)C[C@H](C)[C@@H](OC)CN(C)C2=O ?
T cruzi growth: 39.8; Pf Dd2 inh: -28.8

Results for C/C=C/c1ccc2c(c1)O[C@@H](CN(C)CC1CCCC1)[C@H](C)CN([C@H](C)CO)S2(=O)=O ?
T cruzi growth: 44.0; Pf Dd2 inh: -27.3; C diff HTS: 4.3

What do the screens show for `C[C@@H]1CCCCO[C@H](CN(C)Cc2ccc3c(c2)OCO3)[C@@H](C)CN([C@@H](C)CO)C(=O)c2cc(NC(=O)NC3CCCCC3)ccc2O1`?
T cruzi growth: 94.2; C diff HTS: 10.8

How did C[C@@H]1CN([C@@H](C)CO)C(=O)c2cccc(NC(=O)C3CC3)c2O[C@@H]1CN(C)C(=O)Nc1ccc(C(F)(F)F)cc1 do in these assays?
T cruzi growth: -17.2; Pf Dd2 inh: -88.7*; C diff HTS: 3.8

Source: PubChem BioAssay
